Data as given in PubChem BioAssay (Tox21).
Values without a mark were called inactive. Inconclusive results are not listed. A call without a number means that no potency is given here. Calls of active or inactive are those of the source. Unless noted, calls follow the shape of the dose curve; as a rule, active = well fitted curve in the direction sought with a large enough effect in the repeat runs; inconclusive = weak or mixed curves; inactive = no such curve, though single readings can be large; an effect the other way counts as inactive or inconclusive.

How the values were obtained:
[1] = qHTS assay to identify small molecule antagonists of the estrogen related receptor (ERR) signaling pathway from Tox21 library - cell viability counter screen (AID 1224834); also: nearly all actives have a fitted effect of over 30% in size
Summary of the method: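 Seeded ERR cells were rested 6 h at 37 C/5% CO2 before compounds, positive and negative controls or DMSO were added. Incubation continued for 17.5 h, and viability was then quantified by CellTiter-Fluor fluorescence.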

[2] = molecular target: Luciferin 4-monooxygenase (Photinus pyralis) (UniProt P08659); test: qHTS assay to identify small molecule inhibitors of firefly luciferase (AID 1224835); also: nearly all actives have a fitted effect of over 25% in size; also: potency is read from the fitted curve at half-maximal effect
Luciferin 4-monooxygenase (Photinus pyralis), sequence (P08659 whole entry, looked up): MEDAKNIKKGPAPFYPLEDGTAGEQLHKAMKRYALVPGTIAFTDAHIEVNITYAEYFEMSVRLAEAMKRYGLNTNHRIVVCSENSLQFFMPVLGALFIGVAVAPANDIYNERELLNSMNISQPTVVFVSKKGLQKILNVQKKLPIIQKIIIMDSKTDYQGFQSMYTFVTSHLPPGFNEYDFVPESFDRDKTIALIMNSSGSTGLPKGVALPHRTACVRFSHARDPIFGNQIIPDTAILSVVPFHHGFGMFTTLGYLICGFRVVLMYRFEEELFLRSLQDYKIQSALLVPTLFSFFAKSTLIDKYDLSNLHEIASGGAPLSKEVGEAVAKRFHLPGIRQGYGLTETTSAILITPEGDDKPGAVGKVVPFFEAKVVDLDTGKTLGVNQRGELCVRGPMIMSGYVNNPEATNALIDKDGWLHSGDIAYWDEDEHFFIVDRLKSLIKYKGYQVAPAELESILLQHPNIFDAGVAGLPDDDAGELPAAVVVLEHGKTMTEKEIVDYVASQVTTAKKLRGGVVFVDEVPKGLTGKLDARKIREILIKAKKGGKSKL
Summary of the method: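 Inhibition of purified Photinus luciferase is measured by luminescence. Substrate levels (D-luciferin, ATP) sit at their KM values. Each compound is tested in a concentration series.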

[3] = qHTS assay to identify small molecule agonists of the constitutive androstane receptor (CAR) signaling pathway - cell viability counter screen (AID 1224836); also: nearly all actives have a fitted effect of over 45% in size
Summary of the method: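 23 h treatment, 37 C, 5% CO2. Cell line: HepG2 stably expressing hCAR with a CYP2B6-2.2kb construct. Co-treatment: PK11195, 0.75 uM final. Read-out: CellTiter-Fluor fluorescence intensity.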

[4] = qHTS assay to identify small molecule antagonists of the constitutive androstane receptor (CAR) signaling pathway - cell viability counter screen (AID 1224837); also: nearly all actives have a fitted effect of over 45% in size
Summary of the method: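 To flag cytotoxic false antagonists, HepG2 hCAR/CYP2B6-2.2kb cells were treated 23 hr with 15-concentration compound series and 50 nM CITCO at 37 C/5% CO2; CellTiter-Fluor fluorescence was the measured end point.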

[5] = molecular target: Nuclear receptor subfamily 1 group I member 3 (Homo sapiens) (UniProt Q14994); test: qHTS assay to identify small molecule antagonists of the constitutive androstane receptor (CAR) signaling pathway (AID 1224838);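 also: HepG2 cells stably expressing hCAR with CYP2B6 luciferase reporter stimulated by CITCO; nearly all actives have a fitted effect of over 40% in size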; also: potency is read from the fitted curve at half-maximal effect
Nuclear receptor subfamily 1 group I member 3 (Homo sapiens), sequence (Q14994 whole entry, looked up): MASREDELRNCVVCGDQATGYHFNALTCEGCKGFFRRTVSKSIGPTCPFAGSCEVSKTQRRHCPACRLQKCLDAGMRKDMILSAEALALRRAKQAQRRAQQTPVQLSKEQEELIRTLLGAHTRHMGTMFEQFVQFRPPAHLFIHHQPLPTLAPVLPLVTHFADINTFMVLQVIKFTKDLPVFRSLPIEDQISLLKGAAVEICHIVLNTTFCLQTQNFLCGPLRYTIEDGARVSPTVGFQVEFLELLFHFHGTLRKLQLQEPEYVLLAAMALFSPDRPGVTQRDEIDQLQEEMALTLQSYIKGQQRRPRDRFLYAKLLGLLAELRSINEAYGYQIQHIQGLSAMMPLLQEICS
Summary of the method: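 Human hepatoma HepG2 cells expressing hCAR and a CYP2B6 promoter (2.2 kb) luciferase construct; compound titration (15 points) with 50 nM CITCO final, 24 h at 37 C/5% CO2; luminescence via ONE-Glo after 30 min at room temperature.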

[6] = molecular target: Nuclear receptor subfamily 1 group I member 3 (Homo sapiens) (UniProt Q14994); test: qHTS assay to identify small molecule agonists of the constitutive androstane receptor (CAR) signaling pathway (AID 1224839); also: nearly all actives have a fitted effect of over 15% in size; also: potency is read from the fitted curve at half-maximal effect;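 as to activation: HepG2 cells stably carrying human CAR and a CYP2B6 luciferase reporter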
Summary of the method: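 Compounds tested at 15 concentrations on HepG2 cells stably harbouring hCAR and CYP2B6-2.2kb reporter constructs, co-treated with PK11195 (0.75 uM final), 24 h at 37 C; luminescent reporter signal quantified.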

[7] = qHTS assay to identify small molecule antagonists of the estrogen related receptor signaling pathway with the pleiotropic PPARgamma coactivator (PGC) from Tox21 10K library - cell viability counter screen (AID 1224840; active = well fitted cell-killing curve with a large enough effect in the repeat runs, not every such curve was filed as active; also: nearly all actives have a fitted effect of over 40% in size)
Summary of the method: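 Seeded PGC/ERR cells (2,000/well, 6 h, 37 C/5% CO2) get compound by pin tool; 17.5 h incubation at 37 C; CellTiter-Fluor added, 30 min, fluorescence measured.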

[8] = qHTS assay to identify small molecule antagonists of the estrogen related receptor signaling pathway with the pleiotropic PPARgamma coactivator (PGC) from Tox21 10K library (AID 1224841; call rule not given here; also: actives are mostly falling curves and most rising ones were filed inactive; nearly all actives have a fitted effect of over 50% in size; also: potency is read from the fitted curve at half-maximal effect)
Summary of the method: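 Test chemicals dissolved in DMSO were applied to pre-incubated (6 h) PGC/ERR cells at 2,000 cells/well for an 18 h, 37 C treatment; reporter luminescence was then read using One-Glo.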

[9] = qHTS assay to identify small molecule agonists of the estrogen related receptor signaling pathway with the pleiotropic PPARgamma coactivator (PGC) from Tox21 10K library (AID 1224842); also: nearly all actives have a fitted effect of over 15% in size; also: potency is read from the fitted curve at half-maximal effect
Summary of the method: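 Luminescence from One-Glo (30 min, room temperature) measured after PGC/ERR cells had 18 h at 37 C with pinned compound (23 nL in DMSO). Cells had been seeded at 2,000 per well and pre-incubated 6 h.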

[10] = molecular target: Thyrotropin receptor (Homo sapiens) (UniProt P16473); test: qHTS assay to identify small molecule agonists of the thyroid stimulating hormone receptor (TSHR) signaling pathway (AID 1224843; calls by dose curve; also: nearly all actives have a fitted effect of over 45% in size)
Thyrotropin receptor (Homo sapiens), sequence (P16473 whole entry, looked up): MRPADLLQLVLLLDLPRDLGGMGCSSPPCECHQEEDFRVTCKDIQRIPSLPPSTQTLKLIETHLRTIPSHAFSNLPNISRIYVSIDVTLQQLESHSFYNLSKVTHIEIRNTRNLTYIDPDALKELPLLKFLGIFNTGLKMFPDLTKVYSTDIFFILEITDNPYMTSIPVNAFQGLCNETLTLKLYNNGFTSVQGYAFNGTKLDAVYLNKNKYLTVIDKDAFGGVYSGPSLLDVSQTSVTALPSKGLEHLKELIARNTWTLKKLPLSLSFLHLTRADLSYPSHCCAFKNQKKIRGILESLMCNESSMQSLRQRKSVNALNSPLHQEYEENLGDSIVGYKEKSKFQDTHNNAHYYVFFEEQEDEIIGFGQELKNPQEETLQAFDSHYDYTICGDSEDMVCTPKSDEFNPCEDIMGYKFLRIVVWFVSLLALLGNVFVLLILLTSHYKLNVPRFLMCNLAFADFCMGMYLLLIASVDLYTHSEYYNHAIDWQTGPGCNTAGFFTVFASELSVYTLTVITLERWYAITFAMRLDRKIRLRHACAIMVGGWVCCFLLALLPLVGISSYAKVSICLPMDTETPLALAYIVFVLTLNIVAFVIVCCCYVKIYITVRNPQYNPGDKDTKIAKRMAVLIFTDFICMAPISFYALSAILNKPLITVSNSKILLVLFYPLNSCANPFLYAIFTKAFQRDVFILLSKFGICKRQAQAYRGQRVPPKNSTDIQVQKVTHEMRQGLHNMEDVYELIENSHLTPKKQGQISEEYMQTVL
Summary of the method: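 Agonist activity read as cAMP rise via d2/cryptate HTRF competition, 1 h room-temperature detection, in HEK293 cells expressing TSHR. Fifteen-point titrations, each run in triplicate, with a 30 min room-temperature incubation beforehand.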

[11] = qHTS assay to identify small molecule agonists of the hypoxia (HIF-1) signaling pathway - cell viability counter screen (AID 1224844; calls by dose curve; also: nearly all actives have a fitted effect of over 50% in size)
Summary of the method: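 HRE-bla ME-180; 0.5% dFBS; cpd 17 h, 37C, 5% CO2; CellTiter-Glo lum., 30 min RT, post-FRET read, same wells.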

[12] = qHTS assay to identify small molecule agonists of H2AX (AID 1224845; active = well fitted activation curve with a large enough effect in the signal ratio in the repeat runs, not every such curve was filed as active; the % refers to the signal ratio)
Summary of the method: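 Phospho-H2AX Ser139 measured by HTRF (ex 320 nm; em 665 and 620 nm) after 24 hr antibody incubation. Compounds, 15 concentrations, 0.76% DMSO, were applied to CHO-K1 cells for 3hr at 37C before lysis.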

[13] = qHTS assay to identify small molecule agonists of the hypoxia (HIF-1) signaling pathway (AID 1224846; active = well fitted activation curve with a large enough effect in the signal ratio in the repeat runs, not every such curve was filed as active; the % refers to the signal ratio)
Summary of the method: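 Reporter induction in HRE-bla ME-180 cells is taken as agonism: cells sit 5 hrs after plating, receive compounds or DMSO only, incubate 17 hrs at 37C under 5% CO2, and are loaded with CCF4-AM for beta-lactamase FRET measurement.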

[14] = qHTS assay to identify small molecule antagonists of the estrogen related receptor (ERR) signaling pathway from Tox21 library (AID 1224848); also: nearly all actives have a fitted effect of over 50% in size
Summary of the method: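 Luciferase luminescence (ONE-Glo, 30 min room temperature) was the read-out. Cells of the NTP-supplied ERR line, 2,000 per well, were given 6 h at 37 C before compound addition in DMSO and 18 h exposure at 37 C.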

[15] = qHTS RealTime-Glo MT Cell Viability Assay in HepG2 cells - 24 hour (AID 1224867); also: nearly all actives have a fitted effect of over 50% in size
Summary of the method: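 Compound treatment began 5 h after plating HepG2 cells (600/well) with NanoLuc luciferase and prosubstrate. Plates stayed at 37 C for 40 h; luminescence was captured at six time points, 0 h through 40 h.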

[16] = qHTS RealTime-Glo MT Cell Viability Assay in HEK293 cells - 32 hour (AID 1224868); also: nearly all actives have a fitted effect of over 50% in size; also: potency is read from the fitted curve at half-maximal effect
Summary of the method: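 Quantitative high-throughput screen of the Tox21 10K library in HEK293: cells and RealTime-Glo reagents plated together, compound added at 5 h, luminescence monitored through 40 h at 37 C.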

[17] = A CellTox Green Cytotoxicity Assay to monitor cytotoxicity in HEK293 cells - 0 hour (AID 1224869); also: nearly all actives have a fitted effect of over 50% in size
Summary of the method: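 Tox21 screen in HEK293: membrane-impermeant cyanine dye fluoresces on binding dead-cell DNA; compound pinned 5 h post-seeding, plates held at 37 C, signal read repeatedly through 40 h.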

[18] = qHTS assay to identify small molecule agonists of H2AX - cell viability counter screen (AID 1224847; calls by dose curve; also: top concentration of the series differs between compounds; nearly all actives have a fitted effect of over 30% in size)
Summary of the method: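 Compounds tested at 15 concentrations were incubated 3 hr at 37C with wild-type CHO-K1 cells; cellular ATP-based luminescence (CellTiter-Glo) indicated viability.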

[19] = qHTS assay to identify small molecule agonists of the estrogen related receptor (ERR) signaling pathway from Tox21 library (AID 1224849; calls by dose curve; also: nearly all actives have a fitted effect of over 15% in size); settings: ERR reporter cell line, ONE-Glo luciferase, 18 h; at 92.4 µM (top of the series) unless noted
Summary of the method: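 Tox21 compounds tested for ERR agonism in an NTP reporter cell line: 18 h treatment at 37 C, then ONE-Glo luminescence.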

[20] = qHTS assay to identify small molecule agonists of the estrogen related receptor signaling pathway with the pleiotropic PPARgamma coactivator (PGC) (AID 1224823)
Summary of the method: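 Compounds dissolved in DMSO are added by pin tool to PGC/ERR cells that have settled for 6 h, and incubation continues 18 h at 37 C. Reporter output is measured as One-Glo luminescence.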

Row | Structure (SMILES) | Potency [1] | Potency [2] | Potency [3] | Potency [4] | Potency [5] | Potency [6] | Potency [7] | Potency [8] | Potency [9] | Potency [10] | Potency [11] | Potency [12] | outcome [13] | Potency [14] | Potency [15] | Potency [16] | Potency [17] | Potency [18] | activity change, positive = activation [19] | outcome [20]
1 | Oc1ccc2c(c1)Cc1ccccc1-2 | inactive | 31.7 µM (active) | inactive | inactive | inactive | 61.1 µM (active) | inactive | inactive | inactive | inactive | inactive | inactive | inactive | inactive | inactive | 19.5 µM (active) | inactive |  |  | 
2 | ClC1=C(Cl)C1(Cl)Cl | inactive | inactive | inactive | inactive | inactive | inactive | inactive | inactive | inactive | inactive | inactive | inactive | inactive | inactive | inactive | inactive | inactive | inactive | 7.16% | 
3 | O=C1c2ccccc2C(=O)c2c(O)ccc(O)c21 | inactive | inactive | inactive | inactive | inactive | 48.6 µM (active) | inactive | 0.545 µM (active) | inactive |  | inactive | inactive | inactive | inactive | inactive | inactive | inactive | inactive | -2.45% | 
4 | O=C(O)c1ccc(O)cc1O | inactive | inactive | inactive | inactive | inactive | inactive | inactive | inactive | inactive | inactive | inactive | inactive | inactive | inactive | inactive | inactive | inactive | inactive | -9.45% | 
5 | N[C@@H](Cc1cc(I)c(O)c(I)c1)C(=O)O | inactive | inactive | inactive | inactive | inactive | inactive | inactive | inactive | inactive | inactive | inactive | inactive | inactive | inactive | inactive | inactive | inactive | inactive | 2.55% [at 42.5 µM] | 
6 | Nc1ccc(F)cc1 | inactive | inactive | inactive | inactive | inactive | inactive | inactive | inactive | inactive |  | inactive | inactive | inactive | inactive | inactive | inactive | inactive | inactive | 0.224% | 
7 | CC12CC3CC(C)(C1)CC(N)(C3)C2 | inactive | inactive | inactive | inactive | inactive | inactive | inactive | inactive | inactive | inactive | inactive | inactive |  | inactive | inactive | inactive | inactive | inactive |  | inactive
8 | Nc1c(Cl)cc(Cl)cc1[N+](=O)[O-] | inactive | inactive | inactive | inactive | inactive | inactive | inactive | inactive | 5.45 µM (active) | inactive | inactive | inactive | inactive | inactive | inactive | inactive | inactive |  | -2% | 
9 | CC(C)Cc1ccc(CC(=O)O)cc1 | inactive | inactive | inactive | inactive | inactive | inactive | inactive | inactive | inactive |  | inactive | inactive | inactive | inactive | inactive | inactive |  | inactive | -10.3% [at 42.5 µM] | 
10 | [Cl][Nd]([Cl])[Cl] | inactive | 39.9 µM (active) | inactive | inactive | inactive | inactive | inactive | inactive | inactive | inactive | inactive | inactive | inactive | inactive | inactive | inactive | inactive | inactive |  | 
11 | COc1cc(NS(=O)(=O)c2ccc(N)cc2)nc(C)n1 | inactive | inactive | inactive | inactive | inactive | inactive | inactive | inactive | inactive | inactive | inactive | inactive | inactive | inactive | inactive | inactive | inactive | inactive |  | 
12 | O=C1CC[C@@H](C(=O)O)N1 | inactive | inactive | inactive | inactive | inactive | inactive | inactive | inactive | inactive | inactive | inactive | inactive | inactive | inactive | inactive | inactive | inactive | inactive |  | 
13 | O=C(O)CN1C(=O)c2cccc3cccc(c23)C1=O | inactive | inactive | inactive | inactive | inactive | inactive | inactive | inactive | inactive | inactive | inactive | inactive | inactive | inactive | inactive | inactive | inactive | inactive |  | 
14 | CCO[Si](C)(CCCOCC1CO1)OCC (stereo unspecified) | inactive | inactive | inactive | inactive | inactive | inactive | inactive | inactive | inactive |  | inactive | inactive | inactive | inactive | inactive | inactive | inactive | inactive | 0.152% | 
15 | CCNc1nc(N)nc(Cl)n1 | inactive | inactive | inactive | inactive | 24.3 µM (active) | inactive | inactive | inactive | inactive | inactive | inactive | inactive | inactive | inactive | inactive | inactive | inactive | inactive |  | 
